This is a sample that favours compounds with a hit; in the whole collection about 4.8% have one here.
DAX1 inh-1 – NR0B1 (DAX1) inhibition. P51843. HEK293 Gal4-DAX1 luciferase reporter, luminescence. inhibition, % at 6.75 µM. 0.99% of 340,000 active;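 active = inhibition above the mean over all tested compounds plus 3 SD, cut at about 4.2% in these data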;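 note: 0% = DAX1-transfected cells with DMSO and 100% = empty-vector control cells with DMSO; inhibition shows as a rise in luminescence from relieved DAX1 repression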
Target sequence (P51843 207-470 limits assumed): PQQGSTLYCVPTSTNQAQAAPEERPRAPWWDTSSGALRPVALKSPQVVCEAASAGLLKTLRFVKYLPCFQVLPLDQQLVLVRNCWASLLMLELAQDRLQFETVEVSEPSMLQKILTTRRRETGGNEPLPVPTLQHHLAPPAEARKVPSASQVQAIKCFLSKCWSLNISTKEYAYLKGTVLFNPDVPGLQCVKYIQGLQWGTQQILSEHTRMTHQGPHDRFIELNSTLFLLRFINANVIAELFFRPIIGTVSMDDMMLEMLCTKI
Rev-erbA mod – Rev-erb alpha (human) modulation | 0.79% of 370,000 active | Rev-erbα–FITC-DNA binding, fluorescence polarization, 90 min | AID 1259318 | activity, % at 10 µM | P20393;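 active = activity above about 14%, limit read from the data; passing the limit was not always enough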;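 note: 0% = DMSO wells with 35 nM protein and 100% = DMSO wells with 750 nM protein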
ssDAF-12 act – activates DAF-12 receptor from parasite S. stercoralis. HEK293 ssDAF-12/GRIP1 lit1-tk-luc reporter, luminescence; % of 3 µM dafachronic acid response. activation, % at 6.8 µM. AID 652126. 1% of 370,000 active;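 active = activation above the mean over all tested compounds plus 3 SD, cut at about 0.9% in these data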;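 note: 0% = DMSO-only wells and 100% = 3 µM delta7-dafachronic acid wells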
DAX1 inh-2 – blocks DAX1 repression of SF-1 activated StAR promoter | 1.1% of 370,000 active | HEK293T StAR-luciferase reporter, SF-1/DAX-1 repression relief | inhibition, % at 6.8 µM | AID 652010;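 active = inhibition above the mean over all tested compounds plus 3 SD, cut at about 3.6% in these data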;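 note: 0% = DAX-1 cells with DMSO and 100% = cells lacking DAX-1 with DMSO; higher inhibition means more luminescence from relief of DAX-1 repression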
hcDAF-12 act – activates DAF-12 receptor from parasite H. contortus; 1.4% of 370,000 active; activation, % at 6.8 µM; HEK293 hcDAF-12 lit1-tk-luc reporter, luminescence; 0% DMSO, 100% Δ7-dafachronic acid;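 active = activation above the mean of all tested compounds plus 3 SD, cut at about 5.5% in these data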;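 note: 100% = response to 3 µM Δ7-dafachronic acid high control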
hgDAF-12 ag – hgDAF-12 agonism, primary luciferase screen. 1.8% of 370,000 active. activation, % at 6.8 µM. HEK293 GAL4-hgDAF12 UAS-luciferase reporter, agonist luminescence; normalized to butyrate control. AID 687014;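 active = activation above a cutoff set at the mean of all screened compounds plus 3 SD, cut at about 10% in these data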;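 note: 0% = DMSO wells and 100% = sodium butyrate wells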
DAX1 conf – confirmation of human DAX1 (NR0B1) inhibitors | shares compounds with DAX1 inh-2 | HEK293T StAR-promoter luciferase reporter, SF-1/DAX-1 repression | inhibition, % at 6.8 µM | 87% of 2,400 active;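 active = inhibition above the average of every tested compound plus 3 SD, cut at about 3.8% in these data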;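 note: 0% = DAX-1 cells with DMSO and 100% = no DAX-1 control cells with DMSO; active compounds raise luminescence by relieving repression of the StAR reporter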
Target sequence (P51843 whole entry, looked up): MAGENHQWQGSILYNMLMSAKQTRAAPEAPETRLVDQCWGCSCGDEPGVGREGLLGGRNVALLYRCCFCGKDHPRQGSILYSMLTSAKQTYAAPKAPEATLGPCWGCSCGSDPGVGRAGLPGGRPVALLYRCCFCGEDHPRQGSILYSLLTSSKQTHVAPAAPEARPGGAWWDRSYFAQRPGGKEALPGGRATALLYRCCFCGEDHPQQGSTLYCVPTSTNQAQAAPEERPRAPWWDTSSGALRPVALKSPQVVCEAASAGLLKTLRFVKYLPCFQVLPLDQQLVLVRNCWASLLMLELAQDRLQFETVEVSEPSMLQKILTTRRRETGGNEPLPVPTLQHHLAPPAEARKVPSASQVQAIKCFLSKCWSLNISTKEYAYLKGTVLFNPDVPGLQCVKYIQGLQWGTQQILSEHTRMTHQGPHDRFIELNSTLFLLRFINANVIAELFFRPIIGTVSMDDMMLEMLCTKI
SF1 mutant ctr – nonselective inhibitor or artifact in SF-1 mutant DAX1 counter-screen; shares compounds with DAX1 inh-2; inhibition, % at 6.8 µM; HEK293 StAR-luciferase, SF-1 AF2 mutant, luminescence; AID 652136; 78% of 2,400 active;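 active = inhibition above the mean of all tested compounds plus 3 SD, cut at about 3% in these data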;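 note: 0% = DAX-1 transfected cells with DMSO and 100% = cells without DAX-1 with DMSO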
LXR ag – counter-screen for hcDAF-12 agonists: agonists of human LXR-beta; activation, % at 6.8 µM; 3,400 tested, under 10 active; AID 743027; shares compounds with hcDAF-12 act; HEK293 Gal4-LXR tk-luc reporter, luminescence, 24 h; normalized: DMSO 0%, positive control 100%;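 active = mean percent activation of the reporter above a cutoff set as the average over tested compounds plus their standard deviation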
hcDAF12 conf – confirmation of H. contortus DAF-12 agonists; shares compounds with hcDAF-12 act; HEK293 hcDAF-12 lit1-tk-luc reporter, luminescence; % of Δ7-dafachronic acid response; activation, % at 6.8 µM; 61% of 3,400 active;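 active = mean activation across triplicate tests above the threshold derived from the earlier primary screen, cut at about 5.5% in these data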;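 note: 0% = DMSO only wells and 100% = 3 µM Δ7-dafachronic acid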
* marks the source's active call; other numbers are inactive results; . = not tested or not shown.

SMILES	DAX1 inh-1	Rev-erbA mod	ssDAF-12 act	DAX1 inh-2	hcDAF-12 act	hgDAF-12 ag	DAX1 conf	SF1 mutant ctr	LXR ag	hcDAF12 conf
Cc1ccccc1OCc1nc2ccccc2c(=O)n1/N=C/c1c[nH]c2ccccc12	-1.3	-4.7	-1.0	0.8	1.9	0.0	.	.	.	.
Cc1ccc(-c2noc(-c3cccs3)n2)cc1	3.2	8.0	0.5	6.2*	8.9*	16.3*	16.4*	11.1*	2.2	15.5*
O=C(CSc1nnc2ccc(-c3ccccn3)nn12)Nc1ccc(F)cc1	1.1	4.0	-0.8	0.2	-1.7	4.9	.	.	.	.
COc1ccc(-c2cn3c4c(sc3n2)CCCC4)cc1	-1.4	-1.6	1.3*	5.1*	17.4*	13.1*	11.7*	7.9*	1.8	20.4*
O=C(CCS(=O)(=O)c1ccccc1)Nc1ccc(F)cc1Cl	.	1.7	-1.1	-0.3	-2.4	1.7	.	.	.	.
O=C(/C=C\Nc1cccc(F)c1)c1ccc2c(c1)OCO2	-2.7	0.3	0.2	4.7*	9.0*	11.8*	6.8*	-0.5	1.1	7.2*
N/C(=N\OC(=O)c1ccc(Br)o1)c1ccccn1	1.1	2.4	0.7	9.4*	8.3*	10.3	14.6*	6.2*	0.8	2.6
COc1ccc(CCN2CCCC(CN(C)C(=O)c3ccoc3)C2)cc1 (stereo not given)	0.4	2.7	-0.5	10.0*	7.2*	12.6*	8.8*	5.5*	0.4	1.7
O=C(Nc1ccccc1)Nc1ccc(C(=O)N2CCCC2)cc1	-0.9	-1.2	0.4	4.9*	8.8*	17.2*	13.5*	7.5*	1.4	6.9*
COc1cccc(NC(=O)Nc2nccc(C)n2)c1	-1.7	-2.4	-0.2	5.0*	8.1*	13.1*	12.6*	5.3*	1.4	3.6
Cc1cc(=O)oc2ccc(OC(=O)CN3C(=O)c4cccc([N+](=O)[O-])c4C3=O)cc12	0.4	1.3	-0.9	0.4	8.8*	1.4	.	.	-0.2	2.3
CC(C)c1ccc2oc(=O)cc(CN3CCCCC3)c2c1	-0.2	10.6	-1.1	-0.3	-0.7	1.6	.	.	.	.
c1ccc(Nc2nnc(-c3ccc4c(c3)OCO4)o2)cc1	.	-5.8	1.2*	5.1*	7.7*	9.3	6.6*	0.7	0.8	2.7
O=C(N[C@H](C(=O)N1CCC[C@H]1C(=O)NCCc1ccccc1Cl)c1ccccc1)C1CCCC1	.	-4.7	-1.4	-1.0	-2.0	2.0	.	.	.	.
Cc1ccccc1-c1cc(-c2ccccc2O)on1	2.2	3.1	3.4*	4.8*	21.6*	22.1*	14.6*	11.6*	2.0	19.7*
COc1ccc(C2CC(c3c(O)cc(C)oc3=O)=NCCS2)c(OC)c1 (stereo not given)	0.5	.	.	.	.	.	.	.	.	.
Oc1ccc(Cl)c(CN2CCN(c3ncc(Cc4ccccc4)cn3)CC2)c1	.	-6.4	0.5	-1.1	-0.9	-1.5	.	.	.	.
CC(C)C[C@H]1COc2ccc(Cl)cc2S(=O)(=O)N1Cc1cn(Cc2ccc(C(F)(F)F)cc2)nn1	.	4.0	-1.3	-0.1	0.4	-0.8	.	.	.	.
O=C(NCCSc1ccccc1)c1ccc(Br)cc1	0.8	1.8	-0.2	4.7*	7.4*	13.1*	15.4*	7.7*	1.7	5.9*
Cc1cc(C)nc(Nc2n[nH]c(-c3ccc(C(C)(C)C)cc3)n2)n1	-0.6	-1.6	-1.1	-0.7	-1.2	0.4	.	.	.	.
Cc1ccc(/C=N/Nc2cccc(C(=O)O)c2)s1	-3.9	-4.6	2.5*	8.3*	11.8*	26.6*	17.0*	8.5*	2.0	13.8*
CCCCc1c(-c2ccccc2OC)ncn1Cc1c(Cl)cccc1Cl	.	5.0	-1.3	-0.8	-1.7	-1.7	.	.	.	.
O=C(C(=O)N1CCC(CNC(=O)c2cccs2)CC1)c1cc2ccccc2o1	.	1.0	-1.5	1.7	-1.7	-1.5	.	.	.	.
Cc1ccc(-c2cc(-c3ccccc3)no2)c(O)c1	-2.4	2.0	3.1*	6.8*	15.9*	11.2*	14.0*	3.7*	2.2	19.2*
COc1ccccc1N1CCN(c2ccc3cc(S(=O)(=O)N4CCCCC4)ccc3n2)CC1	-0.7	-8.0	-1.5	0.0	-0.9	-1.4	.	.	.	.
SMILES	DAX1 inh-1	Rev-erbA mod	ssDAF-12 act	DAX1 inh-2	hcDAF-12 act	hgDAF-12 ag	DAX1 conf	SF1 mutant ctr	LXR ag	hcDAF12 conf
COCC(=O)Nc1nnc(-c2ccc(C(C)(C)C)cc2)s1	4.0	-8.7	-0.3	4.8*	10.3*	19.1*	14.2*	7.4*	1.2	6.2*
CCc1cccc2c(C(=O)CN3C(=O)NC(C)(c4cccc5ccccc45)C3=O)c[nH]c12 (stereo not given)	-1.0	5.8	-0.8	-1.3	2.2	-4.3	.	.	.	.
COc1ccc(NC(=O)c2nc3ccccc3s2)cc1	-0.8	4.4	2.5*	5.0*	16.6*	10.3	13.2*	8.2*	1.9	15.2*
c1ccc(Nc2nc(-c3cccs3)cs2)nc1	1.1	5.5	2.6*	4.6*	14.6*	11.8*	13.1*	5.1*	2.1	19.1*
O=C(NCCc1c[nH]c2ccccc12)c1c(Cl)nc2sccn12	-0.5	-8.0	-1.4	0.1	0.0	1.8	.	.	.	.
Cc1cccc(CCNC(=O)c2cccc(N3CCCC3=O)c2)c1	0.6	-1.8	-0.1	7.3*	7.4*	11.3*	9.5*	4.0*	0.9	7.2*
c1ccc(CN=C2NN=C(c3cc4ccccc4o3)CS2)cc1	1.8	0.0	-1.0	-0.1	-1.1	2.9	.	.	.	.
O=C(CSc1nnc(-c2ccccc2)n1-c1ccc(Cl)cc1)Nc1cccc2ccccc12	.	-1.7	-0.9	-0.6	-2.8	1.3	.	.	.	.
O=S1(=O)c2ccc(Br)cc2OC[C@H](Cc2ccccc2)N1Cc1cn(Cc2ccc(Cl)cc2)nn1	.	-2.0	-0.9	-1.3	0.8	3.4	.	.	.	.
O=C1C(=C2CCc3ccccc32)Cc2ccccc21	.	-3.7	2.3*	7.1*	15.0*	21.5*	16.3*	9.0*	2.0	21.2*
Oc1c(Cl)cccc1C=Nc1cc(C(F)(F)F)ccc1N1CCCC1	0.3	1.1	-0.7	-0.3	1.5	0.0	.	.	.	.
Cc1ccc2c(c1)N(CCCC(=O)NCc1c(F)cccc1F)C(=O)CO2	.	-0.6	-1.5	-1.5	-2.1	3.3	.	.	.	.
COc1ccc(Cl)c2c1[nH]c1nc(SCc3ccccn3)nnc12	2.1	5.7	1.6*	10.8*	8.6*	14.7*	10.4*	2.8	1.0	6.1*

Screening results from PubChem BioAssay.
